Several values for one entry are separate records, joined by “and”; a condition that tells them apart may be missing. Identical values can stand only once. Hit rate of the full screen: of about 260,000 compounds, about 1,500 (0.58%) were called active. Roughly 5% stayed inconclusive and do not appear here.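 Rule for the calls: active = inhibition above a set limit at one or more doses, reproduced on every date tested; inconclusive = results disagree between test dates, or hit never tested in dose response; inactive = the rest.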 These entries were drawn from the full list. Entries with a potency or affinity are not part of this list.
Biological target: Virion infectivity factor (Human immunodeficiency virus type 1 group M subtype B (isolate BH10)) + Virion infectivity factor (Human immunodeficiency virus type 1 group M subtype B (isolate BRU/LAI)) + Virion infectivity factor (Human immunodeficiency virus type 1 group M subtype B (isolate PCV12)) + Virion infectivity factor (Human immunodeficiency virus type 1 group M subtype B (isolate HXB2)) + DNA dC->dU-editing enzyme APOBEC-3G (Homo sapiens) (UniProt P69720+P69721+P69722+P69723+Q9HC16)
Experiment: HIV-1 Vif–A3G interaction blockers – biochemical, TR-FRET, GST-Vif 1-94, biotin-A3G peptide, dose response retest, primary screen (AID 1117319);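 note: Vif residues 1-94 fused to GST binding biotinylated APOBEC3G peptide 110-148; 0% = full assay without inhibitor and 100% = GST in place of GST-Vif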
Conditions: TR-FRET GST-Vif / biotin-A3G peptide binding; active compounds read high

inhibition, inactive:
CCOC(=O)c1cnc2c(cnn2C)c1Cl 6.51%, COc1cc(OC)c(-c2oc3ccccc3c(=O)c2O)c(OC)c1 4.4%, COc1cc(OC)c2c(c1)OC(c1ccc(OC)c(OC)c1)C(O)C2=O (stereo not given) 5.17%, COc1ccc(C(=O)OCCN=C2NS(=O)(=O)c3ccccc32)cc1OC 0.81%, CC12CCCc3c(O)cc(=O)n(c31)-c1ccccc12 (stereo not given) 0.05%, Cn1cccc1/C=C1\SC(=S)N(NC(=O)c2ccccc2O)C1=O 27.8%, O=C(NN1C(=O)/C(=C/c2cccs2)SC1=S)c1ccncc1 -1.89%, O=C1/C(=C/c2cccs2)SC(=S)N1NS(=O)(=O)c1ccccc1 -2.36%, COc1cc(/C=C2\SC(=S)N(NC(=O)c3ccccc3O)C2=O)ccc1O 5.15%, CC(/C=C1\SC(=S)N(NS(=O)(=O)c2ccccc2)C1=O)=C\c1ccccc1 -6.38%, O=C(NN1C(=O)/C(=C/C=C/c2ccccc2)SC1=S)c1ccncc1 10.1%, Cc1c(C(=O)NCc2ccccn2)sc2nc(-c3ccc(F)cc3)cn12 0.67%, Cc1ccc(NC(=O)CC2C(=O)NC3CCCCC3N2C(=O)c2ccc(F)cc2)cc1C (stereo not given) 1.01% and 26.2%, Cc1nn(Cc2cccc(Oc3ccccc3)c2)c(C)c1NC(=O)NC12CC3CC(CC(C3)C1)C2 -5.96%, Clc1ccc(CSc2cc3c(nn2)-c2ccccc2CC3)cc1Cl -6.32%, CC1(C(=O)OCC(=O)Nc2ccccc2Cl)CC1(Cl)Cl (stereo not given) -10.2%, Cc1c(Cl)ccc(S(=O)(=O)NCCN2CCOCC2)c1Cl 6.83%, O=CN1CCN(C2CC(=O)N(c3ccc(Br)cc3)C2=O)CC1 (stereo not given) 22.2%, Cc1ccc(Oc2ccccc2/C=C/C(=O)O)cc1 7.01%, COC(=O)c1ccccc1NC(=O)c1noc2c1CCCC2 3.34%, COc1ccc(Cl)cc1NC(=O)c1noc2c1CCCC2 -11.1%, O=C(Nc1ccccc1C(=O)N1CCOCC1)c1noc2c1CCCC2 -4.02%, CC(C)(C)C1CCc2onc(C(=O)Nc3ccc(F)cc3F)c2C1 (stereo not given) 2.83%, CC(=O)c1ccc(NC(=O)c2noc3c2CCC3)cc1 -4.79%, COC(=O)c1ccccc1NC(=O)c1noc2c1CC(C(C)(C)C)CC2 (stereo not given) -0.63%, Cc1ccc(NC(=O)c2noc3c2CCC3)cc1C -3.45%, COc1cc(NC(=O)c2noc3c2CCCC3)c(OC)cc1Cl 11.1%, CCS(=O)(=O)c1ccc(-c2csc(-c3ccc(Cl)cc3)n2)c(Cl)c1Cl 2.97%, CN(CCCNC(=O)CCCOc1cc(=O)n(C)c2ccccc12)Cc1ccccc1 4.88%, CN(C)C(CNC(=O)c1cccc(S(=O)(=O)NCc2ccccc2)c1)c1ccco1 (stereo not given) 0.14%, O=C(CC1SC(N2CCCC2)=NC1=O)Nc1ccc(C(=O)NCc2ccc(F)cc2)cc1 (stereo not given) 4.94%, COc1cc(OC)cc(-n2nnnc2SCC(=O)NCc2cccs2)c1 6.88%, O=C(O)CCCCCNS(=O)(=O)/C=C/c1ccccc1 1.37%, CCN(CC(=O)Nc1ccc(NC(C)=O)cc1)C(=O)/C=C/c1c(C)nn(-c2ccc(F)cc2)c1Cl 0.81%, COC(=O)c1ccccc1NC(=S)NC(=O)C1CCCCC1 -4.52%, COC(=O)c1ccccc1NC(=S)NC(=O)C1CC1 0.95%, COc1cc(NCc2ccccc2O)c2ncccc2c1 3.48%, COc1cc(NCCCCC(C)N)c2nccc(C)c2c1 (stereo not given) 9.33%, CCOC(=O)c1ccc(Oc2nc(N(C)C)nc(N3CCOCC3)n2)cc1 -15.9%, CN1CCN(c2nnc(-c3ccc(Cl)cc3)c3ccccc23)CC1 3.71%, Cc1ccc(C)c(/C=N/n2cc(-c3ccccc3)[nH]c2=S)c1 -9.36%, Cc1ccc(-c2cc(-c3ccc(Cl)cc3)c(C#N)c(N)n2)o1 24.5%, Cc1ccc(-c2cc(-c3ccc(F)cc3)c(C#N)c(N)n2)o1 18.2%, Cc1ccc(-c2cc(-c3ccc(C)o3)nc(N)c2C#N)cc1 27.2%, Cc1cc(-c2ccc(Cl)cc2)c(C#N)c(N)n1 -1.08%, Cc1ccc(CNC(=O)c2ccc(CN3CCOCC3)cc2)cc1 32.3%, Cc1[nH]c2ccccc2c1C(=O)NS(=O)(=O)Nc1ccc(Cl)cc1 12.1%, CN(C)S(=O)(=O)c1ccc(C(=O)Nc2nnc(-c3cccs3)o2)cc1 27.3%, O=C(Nc1ccc(N2CCN(C(=O)c3ccc(Cl)cc3)CC2)cc1)c1ccc(Br)o1 10.6% and 6.22%, CCOC(=O)c1c(NC(=O)Cc2cccs2)sc2c1CCCC2 -5.96%, COC(=O)c1c(NC(=O)Cc2cccs2)sc2c1CCCC2 29.5%, O=c1c2cc(N3CCOCC3)ccc2[nH]c(=S)n1CCN1CCCC1 12.5%, CCCCn1c(=S)[nH]c2ccc(N3CCOCC3)cc2c1=O -3.86%, O=c1c2cc(N3CCOCC3)ccc2[nH]c(=S)n1Cc1ccc(Cl)cc1 -2.52%, O=c1c2cc(N3CCOCC3)ccc2[nH]c(=S)n1Cc1ccccc1Cl -15.9%, CN(C)C(CNS(=O)(=O)c1ccc(F)cc1)c1cccnc1 (stereo not given) -1.58%, CN(C)S(=O)(=O)c1ccc(Cl)c(C(=O)NNC(=O)c2ccc3c(c2)OCO3)c1 -8.17%, Cc1ccsc1C(=O)NC(C)c1ccc2c(c1)OCO2 (stereo not given) 0.99%, CCSc1nnc(Nc2ccc(C)cc2)s1 1.17%, CC(C)C12CN3CC(C(C)C)(CN(C1)C3c1ccc3c(c1)OCO3)C2=O (stereo not given) 2.83%, Cc1ccc2oc(-c3ccc(NC(=O)c4ccncc4)cc3O)nc2c1 -2%, O=C(COC(=O)c1ccc(S(=O)(=O)C(F)F)cc1)Nc1cccnc1Cl 10.1%, Cc1cc(C)n2nc(SCC(=O)N3CCC(C(=O)O)CC3)nc2n1 0.2%, Cc1cccc(OCc2nnc(NC(=O)Cc3cccs3)s2)c1 -15.6%, Clc1ccccc1Oc1cnc2ccccc2n1 31.7%, O=c1c(O[C@@H]2O[C@H](CO)[C@@H](O)[C@H](O)[C@H]2O)c(-c2ccc(O)c(O)c2)oc2cc(O)cc(O)c12 -5.92%, O=c1c(OC2OC(CO)C(O)C(O)C2O)c(-c2ccc(O)c(O)c2)oc2cc(O)cc(O)c12 (stereo not given) -4.71%, C[C@@H]1O[C@@H](OC[C@H]2O[C@@H](Oc3c(-c4ccc(O)c(O)c4)oc4cc(O)cc(O)c4c3=O)[C@H](O)[C@@H](O)[C@@H]2O)[C@H](O)[C@H](O)[C@H]1O -12%, COc1ccc(-c2oc3c(CC=C(C)C)c(O[C@@H]4O[C@H](CO)[C@@H](O)[C@H](O)[C@H]4O)cc(O)c3c(=O)c2O[C@@H]2O[C@@H](C)[C@H](O)[C@@H](O)[C@H]2O)cc1 0.27%, CN(C)C(CNC(=O)CCc1c[nH]c2ccccc12)c1ccccc1 (stereo not given) 0.02%, O=C(COC(=O)C1CCN(S(=O)(=O)c2cccs2)CC1)Nc1ccccc1 -2.54%, CCN(Cc1ccccc1)C(=O)Cn1c(C(C)O)nc2ccccc21 (stereo not given) -14.7%, CC(=O)OC1C(OC(C)=O)C2C(C)CC3OC(=O)C(C)C3CC2(C)C1OC(C)=O (stereo not given) 1.67%, COc1ccc(C(OCC(O)CNCCc2ccc(S(N)(=O)=O)cc2)c2ccc(OC)cc2)cc1 (stereo not given) -0.36%, CC(=O)c1ccc(-n2c(CCC(=O)O)ccc2-c2cccs2)cc1 7.93%, Cc1ccc(-n2c(CCC(=O)O)ccc2-c2cccs2)cc1 9.93%, Cc1c(C(=O)Nc2ccccc2-c2ccccc2)cccc1[N+](=O)[O-] 22.9%, Cc1nn(C)cc1CNC(=O)c1cccc(Cl)c1 0.88%, Cc1ccccc1CNC(=O)c1ccc(Cl)c([N+](=O)[O-])c1 3.74%, COCC(C)OC(=O)c1c(N)n(-c2ccc(OC)c(OC)c2)c2nc3ccccc3nc12 (stereo not given) 7.95%, COc1cc(/C=C/C(=O)OCC(=O)Nc2ccc3c(c2)OCCO3)ccc1OCC#N -0.31%, N#CC1=C2C=Cc3ccccc3N2CCCC1=O 6.87%, Cc1ccc(C)c(-n2c(Cc3cc(=O)[nH]c(=O)[nH]3)nnc2SC(C)C)c1 71.3%, COC(=O)C(C)Sc1nnc(Cc2cc(=O)[nH]c(=O)[nH]2)n1-c1ccc(OC)cc1 (stereo not given) 7.85%, Cn1c(=O)c2c(nc(CN3CCN(C(=O)c4ccco4)CC3)n2Cc2cccc(Cl)c2)n(C)c1=O 7.79%, COc1ccccc1OCC(=O)N1CCCC(Nc2cccc(F)c2)C1 (stereo not given) -1.81%, COCC(=O)n1nc(-c2ccccc2)nc1NCc1ccc(N(C)C)cc1 -5.23%, Cc1cc(C)n(CC(=O)N2CCc3ccccc32)c(=O)c1C#N -19.3%, O=C1OC2(c3ccccc31)c1ccccc1-c1ccccc12 -7.13%, Cc1cc(O)ccc1C1(c2ccc(O)cc2C)OC(=O)c2ccccc21 -0.95%

From PubChem BioAssay AID1117319 (Southern Research Institute, 2015)
